In ChEMBL document CHEMBL3988442, “University of Dundee, Small-Polar-MMV Screening Library” (2021):
About 13,000 (27%) of roughly 48,000 compounds showed an effect of 50% or more. The list shows a part of the results.

These molecules were tested on Wolbachia pipientis (assay: Anti-Wolbachia Cell-Based Screen). Conditions: 5 µM.
Assay type: functional
Set-up: scale not given: in the data most compounds retested in dose-response had high values

| Structure (SMILES) | Percent Effect |
| --- | --- |
| O=C(Cc1ccsc1)N1CCC(n2nc(-c3ccco3)ccc2=O)CC1 | -9.761% |
| CC(C)Cc1noc(CNc2ccccc2CC(=O)N(C)C)n1 | 7.405% |
| CNC(=O)CC1CCN(C(=O)NCC2(c3ccccc3F)CC2)CC1 | 17.39% |
| O=C(c1cnccn1)N1CCN2C[C@H](OCC3CC3)C[C@H]2C1 | -2.249% |
| CCS(=O)(=O)N1CC[C@@H]2[C@H](CC1)N(Cc1cccc(C)n1)CCS2(=O)=O.O=C(O)C(F)(F)F | -2.049% |
| O=C(Cc1ccco1)N1C[C@@H]2COC[C@]2(COCC2CCOCC2)C1 | -6.133% |
| CSc1ccc(CN2C[C@@H]3CC[C@@](O)(c4ccc(C)cn4)[C@@H]3C2)cc1 | 135.2% |
| CN(C)c1cc(C(F)(F)F)nc(N2CCCC2c2ccccn2)n1 (centres undefined) | 96.36% |
| COCCN(C)CC1CCCN1S(=O)(=O)c1cccc(F)c1F (centres undefined) | -7.612% |
| CC(C)C1=NOC2(CCN(S(C)(=O)=O)CC2)C1 | 106.9% |
| O=C(CCOc1ccccc1F)N1CCCC1Cn1cccn1 (centres undefined) | 123.4% |
| O=S1(=O)CCC(CNS(=O)(=O)N2CCc3ccccc3C2)C1 (centres undefined) | 5.684% |
| Cc1noc(C)c1CN(C)C(=O)C1CCCN1S(N)(=O)=O (centres undefined) | 1.482% |
| CC(C)NC(=O)CN(C)C1CCN(c2ccc(Cl)cn2)CC1 | -2.588% |
| Cc1cnn(CCNC(C)C(=O)Nc2ccc(Cl)cn2)c1 (centres undefined) | -21.66% |
| COC(=O)c1ccc(Cn2nc(C)cc2C)c(F)c1 | -8.514% |
| CC(C)CNC(=O)c1cc(C2CC2)nc2onc(C3CCNCC3)c12 | 97.28% |
| Cc1cc(C(=O)N2CCC3(CC2)COCCN(c2cccnc2)C3)[nH]n1.O=C(O)C(F)(F)F | -3.174% |
| Cc1nc(-c2cnn(C)c2)sc1C(=O)NCc1ccc(C)n1C | -0.2397% |
| CCn1cnnc1C1CCN(C(=O)c2ccccc2F)CC1 | 104.8% |
| O=C(Cc1cc(F)cc(Cl)c1)N[C@@H]1CCNC[C@H]1O | -5.906% |
| Cc1ccc(C)c(CS(=O)(=O)CC(=O)Nc2ccc(F)cc2F)c1 | -7.067% |
| Cc1occc1C(=O)N1Cc2nccn2CC(CN2CCCC2)C1.O=C(O)C(F)(F)F (centres undefined) | -14.64% |
| NCC1Cc2cc(Oc3cc(F)c(CN4CCCC4)c(F)c3)ccc2O1 (centres undefined) | -5.798% |
| CNC(=O)c1ccc(Cn2ccnc2S(C)(=O)=O)cc1 | -4.025% |
| O=C(NCc1ccccc1)NCC(O)c1cccc(F)c1 (centres undefined) | 95.34% |
| COc1ccnc(N2CCC3(CCCN(C(C)C)C3=O)C2)n1 (centres undefined) | 10.66% |

| Structure (SMILES) | Percent Effect |
| --- | --- |
| Cc1nc2ccccc2n1Cc1cc(C(=O)N(C)C2CCOC2)n[nH]1 (centres undefined) | 98.82% |
| COc1cc2c(cc1OC)S(=O)(=O)N(Cc1ccc(C)cc1)C2=O | -15.41% |
| CCC1c2cccn2CCN1S(=O)(=O)N1CCOCC1 (centres undefined) | 79.2% |
| O=C(c1ccccc1)N1CCCC(Nc2ccc(F)cc2)C1 (centres undefined) | -11.95% |
| Cc1cc(SC(C)(C)C)ccc1NC(=O)CNC(N)=O | -8.144% |
| Cn1cccc1C(=O)N1CCCCC12CC(=O)N(c1cccnc1)C2.O=C(O)C(F)(F)F (centres undefined) | -1.407% |
| CCOC(=O)CCNC(=O)c1cccc2ccc(C)nc12 | -7.02% |
| COCCN(CC(C)C)c1cc(C)ncn1 | 0.855% |
| CCNC(=O)NC[C@@H]1C=C(C)[C@H](CC(=O)NCCN(C)C)C[C@H]1C(C)C | -8.573% |
| CC(C)n1nc2c(cc1=O)CN(c1nc3ccccc3s1)CC2 | 8.102% |
| CC(=O)N1CCN(c2ccccc2CNc2cc(F)cc(F)c2)CC1 | 2.493% |
| COCCn1ccnc1CN(Cc1ccccn1)Cc1sccc1C | -1.6% |
| CCn1c(C)nnc1CN(C)C1CCN(CCc2ccncc2)C1 (centres undefined) | 1.632% |
| Cn1cc2c(n1)C(CNC1CCOCC1)OCC2.O=C(O)C(F)(F)F (centres undefined) | -8.385% |
| COc1ccccc1C(=O)Nc1c(C)cnn1CC1CC1 | -3.808% |
| CN1CCCN(C(=O)c2cc3c(s2)CCN3C(=O)c2ccccc2)CC1 | -3.728% |
| Cc1noc(C)c1NS(=O)(=O)c1cc(Cl)c(Cl)c(C(=O)O)c1 | -2.046% |
| CC(C)(C)n1nnnc1CN(Cc1ccccc1)Cc1ccc(Cl)cc1 | 282.7% |
| CC(CO)NC(=O)c1ccc2[nH]/c(=N\S(C)(=O)=O)sc2c1 (centres undefined) | 96.98% |
| CCOCc1nc2c(c(NCc3cc(C)on3)n1)CCN(C(C)=O)CC2 | -0.7778% |
| OCc1ccc(CNc2ccccc2CN2CCC(O)CC2)o1 | -5.459% |
| O=C(NCc1ccccn1)NCC(c1ccco1)N1CCCCC1 (centres undefined) | 12.69% |
| COCCN1CCc2cc(C(=O)N(C)C)c(NCC3CC3)nc2CC1.O=C(O)C(F)(F)F.O=C(O)C(F)(F)F | 1.501% |
| Cc1cc2ccncc2n1CC1(O)CCN(C(=O)c2cccnc2)CC1 | 107.2% |
| CCN(CC1CCCO1)C(=O)Nc1cccc(Cl)c1OC (centres undefined) | 103.8% |
| Cc1n[nH]c(C)c1NC(=O)CN1CCOC(Cn2cccn2)C1 (centres undefined) | 4.084% |
| CNC(=O)CN1CC[C@H]2CN(C(=O)c3cccn3C)C[C@H]2C1.O=C(O)C(F)(F)F | 94.61% |
